Laboratory results as given in PubChem BioAssay AID588774 (The Scripps Research Institute Molecular Screening Center, 2011).
The source made the active and inactive calls.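 How the source made its calls: active means target enzyme inhibited at least 50% at a set dose, and selective over every off-target enzyme by a set factor; inactive means weaker inhibition or too little selectivity.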

What was measured:
[1] = competitive ABPP of pPAFAH versus proteome hydrolases – biochemical, gel-based, FP-Rh fluorescence, complex proteome, SAR compounds, selectivity assay for pPAFAH inhibitor project, SAR follow-up (AID 588774); details: MW 32 kDa, anti-targets inhibited, at 10 µM;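 on inhibition: 0% = DMSO-only band intensity and 100% = blank gel background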
MW 32 kDa = experiment: as above; details: at 10 µM, stronger effect = higher value

| SMILES | anti-target count [1] | inhibition (MW 32 kDa) |
| --- | --- | --- |
| O=C(N1CCOCC1)n1oc2cc(Cl)ccc2c1=O | 6 | 39% (inactive) |
| Cc1cc(N2CCN(C(=O)Oc3ccc(C4CCCCC4)cc3)CC2)c2ccccc2n1 | 0 | 0% (inactive) |
| Cc1cc(N2CCN(C(=O)Oc3ccc(C4CCCC4)cc3)CC2)c2ccccc2n1 | 0 | 0% (inactive) |
| Cc1cc(N2CCN(C(=O)n3ncc(-c4ccc([N+](=O)[O-])cc4)n3)CC2)c2ccccc2n1 | 9 | 85% (inactive) |
